Assay results as given in PubChem BioAssay.
Results with a measured potency or affinity are listed apart. Records with an inconclusive call do not appear. Calls of active or inactive are those of the source.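 Rule for the calls, unless noted: active = a fitted half-maximal concentration no higher than twice the top valid tested dose, with signal falling as cells die; inconclusive = flat curve between -70% and -30%, or poor fit; inactive = the rest, including signal rising instead of falling.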

Legend:
[1] = fungal growth arrest, C. neoformans – Alamar Blue, cherry-picks, dose response (AID 686998;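 active = falling signal with fitted half-maximal potency no higher than twice the top valid tested dose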)
[2] = C. neoformans lysis by adenylate kinase leakage – AK release luminescence, cherry-picks, dose response (AID 687000;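 active = fitted dose curve reaches 40% lysis signal rise at or below the highest valid concentration tested for that sample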;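 note: luminescent detection of adenylate kinase leaking from lysed yeast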)
[3] = viability loss in HepG2 hepatoma cells – cell-based, cherry-picks, set 2, cytotoxicity control, dose response (AID 687002;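 active = a dose-response fit showing signal loss, with half-maximal concentration no higher than twice the top tested dose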)
[4] = viability loss in HeLa cells – cell-based, ATP luminescence, cherry-pick samples, cytotoxicity control, dose response (AID 687004)

Measured: outcome

C[C@H](CO)N1C[C@H](C)[C@@H](CN(C)C(=O)C2CCOCC2)Oc2ncc(C#CCc3ccccc3)cc2C1=O
inactive: [1] | [2] | [3] | [4]

CCC(C)(C(=O)NC1CCCCC1)N(C(=O)C1CCC(=O)N1)c1ccc(C)cc1 (stereo not drawn)
inactive: [1] | [2] | [3] | [4]

O=C(C[C@@H]1CC[C@@H]2[C@H](COC[C@H](O)CN2Cc2cccc(C(F)(F)F)c2)O1)NCc1ccc(Cl)cc1
inactive: [1] | [2] | [3] | [4]

CC(C)NC(=O)N(C)C[C@@H]1OCCCC[C@H](C)Oc2ccc(NC(=O)Cc3ccccc3)cc2C(=O)N([C@H](C)CO)C[C@H]1C
inactive: [1] | [2] | [3] | [4]

C[C@@H]1CN([C@H](C)CO)C(=O)c2cc(-c3ccc(F)cc3)cnc2O[C@H]1CN(C)CC1CCCCC1
inactive: [1] | [2] | [3] | [4]

C[C@H](O)C#Cc1ccc([C@H]2[C@H](CO)N3CCCCN(CC4CCOCC4)C[C@@H]23)cc1
inactive: [1] | [2] | [3] | [4]

C[C@@H]1CN([C@H](C)CO)C(=O)c2cc(/C=C/c3ccccc3)cnc2O[C@@H]1CN(C)S(C)(=O)=O
inactive: [1] | [2] | [3] | [4]

C[C@@H]1CN([C@@H](C)CO)C(=O)c2cc(N(C)C)ccc2O[C@@H]1CN(C)C(=O)Nc1ccc(C(F)(F)F)cc1
inactive: [1] | [2] | [3] | [4]

COc1ccc(NC(=O)c2noc(C(C)C)c2[N+](=O)[O-])cc1
inactive: [1] | [2] | [3] | [4]

CC(=O)N(C)C[C@H]1Oc2cc(C#Cc3ccc(F)cc3)ccc2S(=O)(=O)N([C@H](C)CO)C[C@@H]1C
inactive: [1] | [2] | [3] | [4]

CCCN(C)C[C@H]1OCCCC[C@@H](C)Oc2ccc(NC(=O)NC(C)C)cc2C(=O)N([C@@H](C)CO)C[C@H]1C
inactive: [1] | [2] | [3] | [4]

CC(C)(C)SCCNC(=O)CN(c1ccccc1)S(=O)(=O)c1ccc(F)cc1
inactive: [1] | [2] | [3] | [4]

C[C@@H]1CN([C@@H](C)CO)C(=O)c2cc(C3=CCCCC3)cnc2O[C@H]1CN(C)C(=O)Cc1cccnc1
inactive: [1] | [2] | [3] | [4]

O=C(C[C@@H]1CC[C@@H]2[C@H](COC[C@H](O)CN2Cc2cccc(C(F)(F)F)c2)O1)NCc1ccccc1
inactive: [1] | [2] | [3] | [4]

COc1cccc(-c2cn(CC[C@@H]3CC[C@H](NC(C)=O)[C@@H](CO)O3)nn2)c1
inactive: [1] | [2] | [3] | [4]

O=C(CSc1ncnc2c1cnn2-c1ccc(F)cc1)NC1CCCC1
inactive: [1] | [2] | [3] | [4]

O=C([C@@H]1[C@@H](CO)[C@@H]2Cn3c(cccc3=O)[C@@H]2N1CCC(F)(F)F)N1CCCCC1
inactive: [1] | [2] | [3] | [4]

CC(NC(=O)COc1ccc([N+](=O)[O-])cc1)c1ccccc1 (stereo not drawn)
inactive: [1] | [2] | [3] | [4]

CC(Sc1ncnc2c1cnn2-c1ccccc1)C(=O)Nc1ccc(N2CCOCC2)cc1 (stereo not drawn)
inactive: [1] | [2] | [3] | [4]

CN1[C@@H]2c3ccc(-c4cccnc4)c(=O)n3C[C@@H]2[C@@H](CO)[C@@H]1C(=O)N1CCc2ccccc2C1
inactive: [1] | [2] | [3] | [4]

COc1ccccc1-c1cnc2c(c1)C(=O)N([C@H](C)CO)C[C@@H](C)[C@H](CN(C)Cc1cncnc1)O2
inactive: [1] | [2] | [3] | [4]

Cc1ccc(S(=O)(=O)N[C@@H]2CCCN(Cc3cccc(OCCO)c3)C2)cc1
inactive: [1] | [2] | [3] | [4]

COc1cccc(S(=O)(=O)Nc2ccc3c(c2)[C@@H]2C[C@H](CC(=O)NC4CCCCC4)O[C@H](CO)[C@@H]2O3)c1
inactive: [1] | [2] | [3] | [4]

O=C(Cc1cccs1)N1CCN(c2ccccc2)CC1
inactive: [1] | [2] | [3] | [4]

O=C(NC(=S)Nc1ccccc1)c1cc([N+](=O)[O-])ccc1N1CCOCC1
inactive: [1] | [2] | [3] | [4]

CCCCN1CCCCC1C(=O)Nc1c(C)cccc1C (stereo not drawn)
inactive: [1] | [2] | [3] | [4]

CC(C)NC(=O)NCC[C@H]1CC[C@H](NC(=O)CN(C)C)[C@H](CO)O1
inactive: [1] | [2] | [3] | [4]

O=C(c1cccc(F)c1)N1CCCCN2[C@@H](CO)[C@H](c3ccc(-c4ccncc4)cc3)[C@@H]2C1
inactive: [1] | [2] | [3] | [4]

CCNC(=O)C[C@@H]1CC[C@H]2[C@@H](COC[C@@H](O)CN2S(=O)(=O)c2ccccc2F)O1
inactive: [1] | [2] | [3] | [4]

CCS(=O)(=O)N1CCCCN2[C@H](CO)[C@@H](c3ccc(-c4ccc(C#N)cc4)cc3)[C@@H]2C1
inactive: [1] | [2] | [3] | [4]

Cc1ccc(N(C(=O)C2CCC(=O)N2)C2(C(=O)NC3CCCCC3)CCCCC2)cc1 (stereo not drawn)
inactive: [1] | [2] | [3] | [4]

CN1C(=O)c2cc(NC(=O)NC3CCCC3)ccc2OC[C@H]2O[C@@H](CC(=O)NCC3CC3)CC[C@@H]21
inactive: [1] | [2] | [3] | [4]

Cc1noc(C)c1NC(=O)Nc1ccc2c(c1)C(=O)N([C@H](C)CO)C[C@@H](C)[C@H](CN(C)S(C)(=O)=O)OCCCC[C@@H](C)O2
inactive: [1] | [2] | [3] | [4]

CC(C)NC(=O)Nc1ccc2c(c1)CC(=O)N([C@@H](C)CO)C[C@@H](C)[C@@H](CN(C)S(=O)(=O)c1ccc(Cl)cc1)O2
inactive: [1] | [2] | [3] | [4]

O=C([C@@H]1[C@@H](CO)[C@@H]2Cn3c(cccc3=O)[C@H]1N2Cc1cccc(Cl)c1)N1CCOCC1
inactive: [1] | [2] | [3] | [4]

C[C@H]1CN([C@@H](C)CO)C(=O)Cc2cc(NC(=O)C3CC3)ccc2O[C@H]1CN(C)Cc1ccc(-c2ccccc2)cc1
inactive: [1] | [2] | [3] | [4]

CCC(C)(C(=O)NC1CCCC1)N(C(C)=O)c1ccc(C)cc1 (stereo not drawn)
inactive: [1] | [2] | [3] | [4]

O=C(CSc1ncnc2c1cnn2-c1ccccc1Cl)N1CCN(C(=O)c2ccco2)CC1
inactive: [1] | [2] | [3] | [4]

CO[C@H]1CN(C)C(=O)c2cc(NC(=O)c3ccc4c(c3)OCO4)ccc2OC[C@@H](C)N(CC2CC2)C[C@H]1C
inactive: [1] | [2] | [3] | [4]

Cc1ccc(NC(=O)C2(C)CCN2C(=O)CC2CC2)cc1C (stereo not drawn)
inactive: [1] | [2] | [3] | [4]

CCCNC(=O)Nc1ccc2c(c1)C(=O)N(C)C[C@@H](OC)[C@@H](C)CN(C(=O)CC)[C@H](C)CO2
inactive: [1] | [2] | [3] | [4]

C[C@H](CO)N1C[C@H](C)[C@H](CN(C)Cc2cccc(C(F)(F)F)c2)OCc2cnnn2CCCC1=O
inactive: [1] | [2] | [3] | [4]

C[C@H]1CCCCO[C@@H](CN(C)C(=O)c2ccccc2)[C@@H](C)CN([C@@H](C)CO)C(=O)c2cc(NC(=O)c3ccncc3)ccc2O1
inactive: [1] | [2] | [3] | [4]

O=C(c1cccnc1)N1CCC(Oc2ccc(C(=O)N3CCCC(O)C3)cc2)CC1 (stereo not drawn)
inactive: [1] | [2] | [3] | [4]

C[C@@H]1CN([C@@H](C)CO)C(=O)CCCn2cc(nn2)CO[C@@H]1CN(C)C(=O)CCCN(C)C
inactive: [1] | [2] | [3] | [4]

C[C@H](O)C#Cc1ccc2c(c1)O[C@H](CN(C)C(=O)C1CCCCC1)[C@H](C)CN([C@@H](C)CO)S2(=O)=O
inactive: [1] | [2] | [3] | [4]

O=C(Nc1cccc(F)c1)N[C@H]1CC[C@H](CCNS(=O)(=O)c2cccc(Cl)c2)O[C@@H]1CO
inactive: [1] | [2] | [3] | [4]

COc1ccccc1-c1ccc([C@H]2[C@@H](C#N)N(C(=O)C3CC3)[C@@H]2CO)cc1
inactive: [1] | [2] | [3] | [4]

Cc1nnc(NC(=O)CSc2ncnc3c2cnn3-c2ccccc2C)s1
inactive: [1] | [2] | [3] | [4]

COc1ccc(-n2cc(CNCCc3nc(C)cc(C)n3)c(-c3ccccc3Cl)n2)cc1
inactive: [1] | [2] | [3] | [4]

Cc1ccc(S(=O)(=O)Nc2ccc3c(c2)C(=O)N([C@@H](C)CO)C[C@H](C)[C@H](CN(C)S(=O)(=O)c2ccc(Cl)cc2)OCCCC[C@@H](C)O3)cc1
inactive: [1] | [2] | [3] | [4]

O=C(C[C@H]1CC[C@H](NC(=O)Nc2ccc(C(F)(F)F)cc2)[C@H](CO)O1)NCc1cccc(F)c1
inactive: [1] | [2] | [3] | [4]
